# Reference: the supplement of paper PMC10849652
# The full data set covers some 8,800 targets. This sample favours those with a hit. About 0.5% of all pairs of compound and target were hits. Unmarked numbers belong to inactive results.
# Experiments:
# Experiment in all cases: log2 fold change, soluble protein after heating vs DMSO (PISA); higher = thermal stabilisation; K562 lysate, 10 uM; active = over 0.2 and 3.5 SD of the protein, either way, in both replicates (recomputed)
# [1] = compound: C1=CC=C(C=C1)[C@H](COC2=CC3=C(C=C2)NC(=O)N3)NC(=O)C4=CC=CN(C4=O)CC5=CC(=C(C=C5)F)F
# In short: (§1)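 A 30 min treatment with 10 μM compound was applied to crude K562 extract at 1 mg/mL protein in PBS pH 7.4 with 1 mM MgCl2. Heating for 3 min spanned 48°C-58°C, after which aliquots were pooled, adjusted to 0.5% NP-40 at 4°C and spun at 21,000xg for 90 min. TMTpro 16plex LC-MS/MS of the supernatant, with channel sums equalised, gave values recorded as log-two fold change in thermal stability against solvent controls, from duplicates.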
# [2] = compound: CC1=C(SC2=C1C(=N[C@H](C3=NN=C(N32)C)CC(=O)N)C4=CC=C(C=C4)Cl)C
# In short: as §1
# [3] = compound: CC1=C2C(=CC=C1)N=C(N(C2=O)C3=CC=CC=C3C)CN4C=NC5=C(N=CN=C54)N
# In short: as §1
# [4] = compound: Cc1sc2c(c1C)C(c1ccc(Cl)cc1)=N[C@@H](CC(=O)OC(C)(C)C)c1nnc(C)n1-2
# In short: as §1
# [5] = compound: c1ccc([C@@H]2C[C@H]2NC2CCNCC2)cc1
# In short: as §1
# UniProt P02724, sequence (P02724 whole entry, looked up): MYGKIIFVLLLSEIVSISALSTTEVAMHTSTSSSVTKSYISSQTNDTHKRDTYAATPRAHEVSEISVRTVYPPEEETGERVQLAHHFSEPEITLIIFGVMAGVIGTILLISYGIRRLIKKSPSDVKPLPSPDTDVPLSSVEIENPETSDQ
# UniProt Q68E01, sequence (Q68E01 whole entry, looked up): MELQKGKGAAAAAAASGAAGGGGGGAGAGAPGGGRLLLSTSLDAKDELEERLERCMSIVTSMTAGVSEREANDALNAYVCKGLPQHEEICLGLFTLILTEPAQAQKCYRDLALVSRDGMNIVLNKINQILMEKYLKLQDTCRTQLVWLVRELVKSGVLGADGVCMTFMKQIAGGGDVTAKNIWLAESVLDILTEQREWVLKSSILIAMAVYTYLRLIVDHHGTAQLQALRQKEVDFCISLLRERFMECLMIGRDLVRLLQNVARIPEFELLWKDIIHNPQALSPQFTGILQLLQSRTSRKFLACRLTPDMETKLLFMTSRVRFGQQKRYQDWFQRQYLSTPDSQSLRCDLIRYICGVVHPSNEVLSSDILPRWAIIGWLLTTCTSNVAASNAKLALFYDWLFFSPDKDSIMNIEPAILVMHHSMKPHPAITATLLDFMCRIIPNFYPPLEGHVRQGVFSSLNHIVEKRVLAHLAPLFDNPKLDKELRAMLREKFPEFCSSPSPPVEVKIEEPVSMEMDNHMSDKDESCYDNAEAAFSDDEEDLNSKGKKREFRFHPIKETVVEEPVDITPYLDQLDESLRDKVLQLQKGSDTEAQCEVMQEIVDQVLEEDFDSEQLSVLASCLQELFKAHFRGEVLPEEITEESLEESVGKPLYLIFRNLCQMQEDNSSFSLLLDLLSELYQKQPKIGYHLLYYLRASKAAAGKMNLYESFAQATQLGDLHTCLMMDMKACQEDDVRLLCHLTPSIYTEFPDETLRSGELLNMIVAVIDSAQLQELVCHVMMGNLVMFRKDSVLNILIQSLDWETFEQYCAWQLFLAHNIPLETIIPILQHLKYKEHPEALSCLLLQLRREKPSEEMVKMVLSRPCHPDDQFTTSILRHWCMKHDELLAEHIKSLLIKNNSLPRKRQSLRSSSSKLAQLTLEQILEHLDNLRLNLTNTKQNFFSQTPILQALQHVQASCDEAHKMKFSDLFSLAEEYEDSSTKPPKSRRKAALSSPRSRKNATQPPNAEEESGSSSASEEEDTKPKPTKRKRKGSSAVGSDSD
# UniProt Q92805, sequence (Q92805 whole entry, looked up): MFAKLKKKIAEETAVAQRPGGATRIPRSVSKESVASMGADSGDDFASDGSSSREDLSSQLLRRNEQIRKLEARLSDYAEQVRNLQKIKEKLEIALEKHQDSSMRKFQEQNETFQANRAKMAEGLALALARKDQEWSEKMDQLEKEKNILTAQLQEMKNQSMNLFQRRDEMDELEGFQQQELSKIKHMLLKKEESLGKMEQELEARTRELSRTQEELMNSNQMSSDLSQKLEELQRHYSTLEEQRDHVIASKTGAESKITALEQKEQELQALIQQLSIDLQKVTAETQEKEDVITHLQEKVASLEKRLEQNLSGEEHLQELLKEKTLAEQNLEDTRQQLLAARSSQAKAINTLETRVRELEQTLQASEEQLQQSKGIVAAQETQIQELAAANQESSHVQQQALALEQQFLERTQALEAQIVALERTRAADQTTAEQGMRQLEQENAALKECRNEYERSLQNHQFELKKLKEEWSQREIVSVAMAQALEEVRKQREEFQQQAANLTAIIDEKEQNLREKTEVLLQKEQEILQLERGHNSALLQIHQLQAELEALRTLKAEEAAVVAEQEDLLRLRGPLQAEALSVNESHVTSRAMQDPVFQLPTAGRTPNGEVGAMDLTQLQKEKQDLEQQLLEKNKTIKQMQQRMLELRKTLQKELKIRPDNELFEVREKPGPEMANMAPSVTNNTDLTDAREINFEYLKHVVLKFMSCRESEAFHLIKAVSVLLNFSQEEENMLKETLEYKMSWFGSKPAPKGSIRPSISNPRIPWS
# UniProt P50053, sequence (P50053 whole entry, looked up): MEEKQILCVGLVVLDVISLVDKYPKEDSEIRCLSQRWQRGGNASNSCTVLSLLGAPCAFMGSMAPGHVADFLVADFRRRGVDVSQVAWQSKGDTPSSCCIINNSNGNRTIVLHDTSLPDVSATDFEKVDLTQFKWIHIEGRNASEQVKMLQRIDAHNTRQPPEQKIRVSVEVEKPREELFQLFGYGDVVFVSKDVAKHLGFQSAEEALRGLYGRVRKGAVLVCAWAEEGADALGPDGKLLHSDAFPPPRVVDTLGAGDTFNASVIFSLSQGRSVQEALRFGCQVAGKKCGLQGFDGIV
# UniProt Q9NPR9, sequence (Q9NPR9 whole entry, looked up): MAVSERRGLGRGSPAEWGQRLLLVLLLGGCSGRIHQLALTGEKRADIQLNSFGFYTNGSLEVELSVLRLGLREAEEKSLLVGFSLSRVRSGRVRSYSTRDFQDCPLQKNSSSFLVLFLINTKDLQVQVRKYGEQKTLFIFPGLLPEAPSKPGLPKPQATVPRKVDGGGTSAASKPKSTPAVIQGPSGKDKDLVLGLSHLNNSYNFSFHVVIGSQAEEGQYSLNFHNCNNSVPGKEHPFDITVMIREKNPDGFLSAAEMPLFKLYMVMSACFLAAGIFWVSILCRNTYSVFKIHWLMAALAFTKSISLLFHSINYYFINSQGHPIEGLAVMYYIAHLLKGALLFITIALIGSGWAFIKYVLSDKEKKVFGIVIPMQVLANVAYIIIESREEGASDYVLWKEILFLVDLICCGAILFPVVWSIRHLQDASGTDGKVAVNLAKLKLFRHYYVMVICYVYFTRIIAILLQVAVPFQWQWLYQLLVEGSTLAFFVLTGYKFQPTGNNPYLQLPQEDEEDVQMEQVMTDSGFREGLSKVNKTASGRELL
# UniProt Q8NC54, sequence (Q8NC54 whole entry, looked up): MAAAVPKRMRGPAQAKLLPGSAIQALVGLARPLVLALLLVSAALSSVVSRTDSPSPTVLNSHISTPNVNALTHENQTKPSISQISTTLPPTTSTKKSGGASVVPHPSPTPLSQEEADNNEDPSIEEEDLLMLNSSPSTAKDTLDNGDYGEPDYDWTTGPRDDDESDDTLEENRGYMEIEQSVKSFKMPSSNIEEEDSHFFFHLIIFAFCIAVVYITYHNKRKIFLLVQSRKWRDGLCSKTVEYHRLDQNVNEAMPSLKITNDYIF
# UniProt P08236, sequence (P08236 whole entry, looked up): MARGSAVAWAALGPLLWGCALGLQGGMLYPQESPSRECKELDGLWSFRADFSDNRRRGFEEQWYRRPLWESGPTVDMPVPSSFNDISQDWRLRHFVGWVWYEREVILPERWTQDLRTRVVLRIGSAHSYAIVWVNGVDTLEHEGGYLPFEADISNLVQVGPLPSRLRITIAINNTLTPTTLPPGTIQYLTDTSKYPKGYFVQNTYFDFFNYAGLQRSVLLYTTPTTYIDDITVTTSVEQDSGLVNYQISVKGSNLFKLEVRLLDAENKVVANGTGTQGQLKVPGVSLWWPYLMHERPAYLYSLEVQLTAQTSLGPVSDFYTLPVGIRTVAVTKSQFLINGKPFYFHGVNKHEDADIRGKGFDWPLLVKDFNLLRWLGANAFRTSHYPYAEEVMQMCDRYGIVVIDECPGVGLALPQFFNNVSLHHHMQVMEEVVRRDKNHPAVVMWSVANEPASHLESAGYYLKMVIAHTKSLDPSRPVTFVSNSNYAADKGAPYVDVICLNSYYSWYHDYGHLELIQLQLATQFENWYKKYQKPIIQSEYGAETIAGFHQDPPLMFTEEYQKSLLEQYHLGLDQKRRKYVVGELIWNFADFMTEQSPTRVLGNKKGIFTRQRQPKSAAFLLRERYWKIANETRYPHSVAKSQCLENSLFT
# UniProt P82970, sequence (P82970 whole entry, looked up): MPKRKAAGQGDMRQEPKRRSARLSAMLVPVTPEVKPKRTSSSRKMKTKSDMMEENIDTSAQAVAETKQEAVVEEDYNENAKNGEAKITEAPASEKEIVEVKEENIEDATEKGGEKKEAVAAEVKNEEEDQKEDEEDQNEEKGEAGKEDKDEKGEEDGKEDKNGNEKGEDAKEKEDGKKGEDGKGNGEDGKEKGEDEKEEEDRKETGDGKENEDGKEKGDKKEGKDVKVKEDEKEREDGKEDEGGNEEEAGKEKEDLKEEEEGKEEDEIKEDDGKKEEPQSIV
# UniProt P04792, sequence (P04792 whole entry, looked up): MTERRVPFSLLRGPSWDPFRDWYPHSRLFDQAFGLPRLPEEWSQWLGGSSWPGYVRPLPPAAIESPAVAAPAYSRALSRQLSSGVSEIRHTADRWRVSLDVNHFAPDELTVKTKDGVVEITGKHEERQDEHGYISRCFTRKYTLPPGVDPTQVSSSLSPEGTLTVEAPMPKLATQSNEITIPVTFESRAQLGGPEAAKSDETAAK
# UniProt Q8IU81, sequence (Q8IU81 whole entry, looked up): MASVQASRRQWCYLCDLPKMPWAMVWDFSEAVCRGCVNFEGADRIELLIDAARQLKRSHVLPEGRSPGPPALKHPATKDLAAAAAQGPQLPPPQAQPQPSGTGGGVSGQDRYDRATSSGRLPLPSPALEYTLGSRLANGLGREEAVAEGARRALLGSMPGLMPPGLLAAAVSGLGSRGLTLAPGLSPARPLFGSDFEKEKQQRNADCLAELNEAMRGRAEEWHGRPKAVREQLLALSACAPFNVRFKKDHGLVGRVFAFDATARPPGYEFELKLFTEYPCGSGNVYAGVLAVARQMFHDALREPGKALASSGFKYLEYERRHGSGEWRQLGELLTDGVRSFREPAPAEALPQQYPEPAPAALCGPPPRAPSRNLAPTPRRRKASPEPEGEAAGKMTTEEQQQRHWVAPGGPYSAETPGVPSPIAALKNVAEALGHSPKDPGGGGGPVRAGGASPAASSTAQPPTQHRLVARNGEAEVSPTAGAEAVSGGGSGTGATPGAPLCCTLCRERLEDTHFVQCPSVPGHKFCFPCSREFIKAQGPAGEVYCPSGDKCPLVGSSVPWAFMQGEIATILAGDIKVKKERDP
# UniProt P17096, sequence (P17096 whole entry, looked up): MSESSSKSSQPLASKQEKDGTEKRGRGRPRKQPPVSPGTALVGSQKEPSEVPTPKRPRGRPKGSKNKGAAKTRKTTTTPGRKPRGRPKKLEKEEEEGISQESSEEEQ
Target,log2 fold change [1],log2 fold change [2],log2 fold change [3],log2 fold change [4],log2 fold change [5]
HACE1 (UniProt Q8IYU2),-0.03,0.08,0.07,-0.115,-0.377
GYPA (UniProt P02724),0.071,-0.055,-0.002,0.138,0.236
GTPBP2 (UniProt Q9BX10),0.019,0.021,0.025,0.049,0.034
ILRUN (UniProt Q9H6K1),0.078,-0.021,0.03,0.009,0.028
GMIP (UniProt Q9P107),0.023,-0.04,-0.04,-0.018,0.054
HSPB1 (UniProt P04792),-0.091,0.002,0.002,-0.017,0.028
HNRNPDL (UniProt O14979),0.033,0.002,0,0.048,-0.071
HMGCS1 (UniProt Q01581),0.043,-0.022,0.02,0.003,-0.009
GIT1 (UniProt Q9Y2X7),0.013,-0.008,0.009,0.093,0.073
HMGN5 (UniProt P82970),0.033,0.05,-0.008,-0.026,0.083
HIST2H2AA3 (UniProt Q6FI13),0.017,0,-0.111,0.268,0.277
IRF2BP1 (UniProt Q8IU81),-0.048,-0.013,-0.043,0.017,-0.045
KHK isoform 2 (UniProt P50053),-0.01,0.034,-0.003,-0.137,0.142
HADHA (UniProt P40939),0.065,-0.006,0.102,0.117,-0.008
INTS3 (UniProt Q68E01),0.017,0.063,-0.043,-0.06,0.074
GOLGA1 (UniProt Q92805),-0.042,0.045,0.026,-0.057,0.009
HDGFL2 isoform 2 (UniProt Q7Z4V5),0.051,-0.014,0.01,-0.076,-0.212

Target,log2 fold change [1],log2 fold change [2],log2 fold change [3],log2 fold change [4],log2 fold change [5]
HDHD5 (UniProt Q9BXW7),0,0.071,0.032,-0.05,-0.012
HAUS3 (UniProt Q68CZ6),-0.035,0.023,0.051,-0.032,0.064
HMGA1 (UniProt P17096),0.009,0.024,0.011,-0.031,-0.135
GSE1 (UniProt Q14687),-0.031,0.005,-0.002,-0.015,0.184
HECTD4 (UniProt J3KPF0),-0.013,0.023,0.068,-0.03,0.043
KDM5B isoform 2 (UniProt Q9UGL1),-0.07,0.117,0.018,0.07,-0.229
GTF2H1 (UniProt P32780),0.006,-0.035,0.089,0.025,0.006
GPR108 (UniProt Q9NPR9),0.059,-0.053,0.005,-0.066,0.014
GUSB (UniProt P08236),0.035,0.022,0.016,-0.051,-0.313
KCT2 (UniProt Q8NC54),0.069,-0.008,-0.05,-0.033,-0.173
HSP90AA4P (UniProt Q58FG1),0.012,0.1,-0.008,-0.101,-0.308
KBTBD4 isoform 2 (UniProt Q9NVX7),-0.014,-0.003,-0.106,-0.025,0.016
GPX4 (UniProt P36969),0.018,-0.01,0.036,-0.03,0.048
GLYR1 (UniProt Q49A26),-0.179,0.066,-0.128,0.142,0.043
HSPA8 (UniProt E9PK54),0.065,-0.031,-0.031,-0.046,-0.125
GON4L (UniProt Q3T8J9),0.027,0,0.008,0.003,0.466 (active)
